Pf growth 96h = Primary qHTS for delayed death inhibitors of the malarial parasite plastid, 96 hour incubation; P. falciparum luciferase reporter growth, 96 h; Potency, µM (doses to about 28.7 µM), inactives show top-dose activity change, negative = inhibition, actives largely listed as inhibitors; 320,000 compounds, 6.9% hits
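96 h incubation, 37 C, 5% CO2, of luciferase-reporter P. falciparum-infected RBCs (2% hematocrit, 0.05% parasitemia final) with test compounds; endpoint luminescence.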
Sm TGR inh = qHTS Assay for the Inhibitors of Schistosoma Mansoni Peroxiredoxins | Schistosoma mansoni thioredoxin glutathione reductase (TGR), Q962Y6 | purified TGR, DTNB reduction, TNB absorbance 405 nm | Potency, µM (highest dose often 114 µM), without a hit: at the top dose activity change, negative = inhibition, usual class: inhibitors | 360,000 compounds, 3% hits | AID 485364, 2010; further: nearly all actives have a fitted effect of over 60% in size
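Kinetic colorimetric format: TGR-catalysed, NADPH-driven DTNB reduction monitored via TNB absorbance. Enzyme dispensed at 20 nM; compound exposure 15 min at room temperature before reaction start.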
Pf growth 48h = Primary qHTS for delayed death inhibitors of the malarial parasite plastid, 48 hour incubation; P. falciparum luciferase growth in erythrocytes, 48 h; Potency, µM (series often up to 28.7 µM), for the others: at the highest dose activity change, negative = inhibition, actives largely listed as inhibitors; 310,000 compounds, 5.9% hits; AID 504832, 2011
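First compound was added to culture medium, then infected red cells at 0.1% parasitemia and 2% hematocrit (final). After incubation at 37 C under 5% CO2, luciferase detection reagent was dispensed and light output recorded.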
An asterisk follows results filed as active; ? = inconclusive; . = not tested or not shown. Rows were chosen to be rich in hits. Some 21% of all compounds tested hit in one or more screens of this group. The call rests on the fitted dose curve; in most records, active means well fitted curve in the direction sought with a large enough effect; inconclusive means small, poorly fitted or top-dose-only effect, or another doubt; inactive means no such curve, though single readings can be large; an effect the other way counts as inactive or inconclusive. On the % scale 0 is the no-effect control and ±100 the full control effect; potency means the concentration at half of the fitted maximal effect.

SMILES	Pf growth 96h	Sm TGR inh	Pf growth 48h
Cc1cccc(NC(=O)CSc2nc(=O)n(Cc3ccco3)c3c2CCC3)c1C	.	-25.8%	.
COCCNc1oc(/C=C/c2ccc(F)cc2)nc1C#N	.	-4.1%	.
CCOc1ccc(NC(=O)CN(C)C(=O)c2cc(S(=O)(=O)N3CCCCC3)ccc2C)cc1OCC	2.7%	-2.8%	-13.1%
Cc1ccc(S(=O)(=O)N2[C@@H](c3ccccc3F)C(C(=O)O)=CC[C@H]2c2ccc(Cl)c(Cl)c2)cc1	11.7µM*	-24.1%	?
COc1ccc(C)cc1NC(=O)CSc1nc(=O)n(Cc2ccco2)c2c1CCC2	.	35.5µM*	.
Cc1c(Cl)cccc1NC(=O)CSc1nc(=O)n(Cc2ccco2)c2c1CCC2	.	39.8µM*	.
CC(=O)c1cccc(NC(=O)CSc2nc(=O)n(Cc3ccco3)c3c2CCC3)c1	.	-26.6%	.
O=C(Cn1c(=O)n(Cc2nc(-c3ccccc3)no2)c(=O)c2ccccc21)Nc1cccc(Cl)c1	.	-2.6%	.
CCc1ccc(NC(=O)CSc2nc(=O)n(CCCN3CCOCC3)c3c2CCCC3)cc1	?	7.3%	9.28µM*

Source: PubChem BioAssay (National Center for Advancing Translational Sciences (NCATS))
